Experimental data from PubChem BioAssay.
The source made the active and inactive calls.

How the values were obtained:
[1] = tested on: Plasmodium falciparum Sir2 (PF13_0152, Sir2A); test: Plasmodium falciparum Sir2A binding compounds – biochemical, small-molecule microarray, 635 nm fluorescence, primary screen (AID 1098); conditions: fluorescence 635 nm, higher = more signal;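 further: score merges spot fluorescence intensity with its signal-to-noise ratio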
[2] = probe aDKK1 binding to arrayed compounds – biochemical, biotinylated probe, 635/667 nm fluorescence, primary screen (AID 1099); conditions: small-molecule microarray, higher = more signal;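 further: score merges 667nm spot fluorescence with signal to noise across triplicate slides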
[3] = probe aCHRDL2 binding to arrayed compounds – biochemical, biotinylated probe, 635/667 nm fluorescence, primary screen (AID 1100); conditions: small-molecule microarray, higher = more signal
[4] = change in splice reporter luminescence, either direction, cell-based, HEK293, spliceosome inhibition project, primary screen (AID 1101); conditions: HEK293 splicing luciferase reporter, 24 h, higher = more signal, called active from +8 up or from −8 down;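 further: HEK293 cells carrying a splicing-competent luciferase reporter gene; test concentration not given here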
[5] = target: Fibroblast growth factor 10 (Homo sapiens) (UniProt O15520); test: compounds binding fibroblast growth factor 10 – biochemical, small-molecule microarray, 635 nm fluorescence, primary screen (AID 1102); conditions: FGF10 binding, fluorescence 635 nm, higher = more signal
[6] = tested on: glycogen synthase kinase-3 (GSK3A per assay name; protocol says GSK3B); test: compounds binding glycogen synthase kinase-3 – biochemical, small-molecule microarray, 635 nm fluorescence, GSK3A, primary screen (AID 1103); conditions: fluorescence 635 nm, higher = more signal; further: the record names both GSK3A and GSK3B
[7] = target: Epidermal growth factor receptor (Homo sapiens) (UniProt P00533); test: compounds binding epidermal growth factor receptor – biochemical, small-molecule microarray, 635 nm fluorescence, primary screen (AID 1104); conditions: EGFR binding, higher = more signal;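 further: score merges 667 nm emission intensity with spot signal to noise over triplicate slides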
[8] = target: Follistatin-related protein 3 (Homo sapiens) (UniProt O95633); test: compounds binding follistatin-related protein 3 – biochemical, small-molecule microarray, 635 nm fluorescence, primary screen (AID 1105); conditions: FSTL3 binding, higher = more signal;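 further: score merges emission near 667 nm and signal to noise per printed spot across three slides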
[9] = target: Dickkopf-related protein 1 (Homo sapiens) (UniProt O94907); test: small molecules binding DKK1 protein – biochemical, small-molecule microarray, 635 nm fluorescence scan, primary screen (AID 1106); conditions: higher = more signal;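 further: score merges emission near 667 nm with signal to noise over three replicate slides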
[10] = tested on: Inhibin beta A chain (activin A); test: small molecules binding activin A – biochemical, small-molecule microarray, 635 nm fluorescence scan, primary screen (AID 1107); conditions: INHBA, higher = more signal;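 further: mouse activin A protein probed at 4.33 µg/mL on printed slides; score merges bound-protein fluorescence near 667 nm with spot signal-to-noise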
[11] = tested on: Human papillomavirus type 1a protein E7 (residues 44-93); test: small molecules binding HPV E7 44-93 – biochemical, small-molecule microarray, residues 44-93, 635 nm fluorescence, primary screen (AID 1108); conditions: fluorescence 635 nm, higher = more signal;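 further: E7 fragment applied at 1 µg/mL in TBST for 1 h at 4 C; score combines spot fluorescence with its signal to noise ratio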
[12] = hepatitis C replication reporter changes, two-sided – Huh7 cells, luciferase reporter, HCV replication inhibitor project, primary screen (AID 1109); conditions: Huh7 HCV replicon luciferase reporter, 48 h; higher = more signal;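 further: huh7 hepatoma cells harbouring a luciferase neomycin HCV replicon reporter; luciferase luminescence as measure of HCV replicon replication; test concentration not given here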
[13] = target: Left-right determination factor 2 (Homo sapiens) (UniProt O00292); test: small molecules binding LEFTY2 protein – biochemical, small-molecule microarray, 635 nm fluorescence scan, primary screen (AID 1110); conditions: higher = more signal
[14] = target: Calmodulin-1 (Homo sapiens) (UniProt P0DP23); test: small molecules binding calmodulin-1 with EGTA – biochemical, small-molecule microarray, Cy5-labelled CALM1, profiling panel (AID 1111); conditions: Cy5-CALM1 binding fluorescence, higher = more signal;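 further: labelled calmodulin applied in Tris saline Tween buffer holding calcium plus EGTA and DTT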
[15] = target: Calmodulin-1 (Homo sapiens) (UniProt P0DP23); test: small molecules binding Ca-loaded calmodulin-1 – biochemical, small-molecule microarray, Cy5-labelled CALM1, plus calcium, artefact control for SMM control-protein annotation, profiling panel (AID 1112); conditions: Cy5-CALM1 binding fluorescence, higher = more signal;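 further: score merges spot fluorescence with signal to noise from triplicate slides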
[16] = probe aWnt5a binding to arrayed compounds – biochemical, biotinylated probe, 635/667 nm fluorescence, primary screen (AID 1113); conditions: small-molecule microarray, higher = more signal;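 further: score merges 667 nm fluorescence intensity with signal-to-noise per printed feature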
[17] = probe aShh binding to arrayed compounds – biochemical, biotinylated probe, 635/667 nm fluorescence, primary screen (AID 1114); conditions: small-molecule microarray, higher = more signal;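 further: probe is biotin-labelled aShh protein from a stem cell growth factor screen; measures binding of labelled protein to compounds printed on the slide; score merges feature fluorescence at 667 nm with signal-to-noise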
[18] = probe aNog binding to arrayed compounds – biochemical, biotinylated probe, 635/667 nm fluorescence, primary screen (AID 1115); conditions: small-molecule microarray, higher = more signal;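 further: probe is biotinylated aNog protein used at 0.15 µg/mL for 1 h at 4 C; z-score combines 667 nm fluorescence of each spot with its signal to noise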
[19] = target: Torsin-1A-interacting protein 1 (Homo sapiens) (UniProt Q5JTV8); test: compound microarray binding of lysate hLAP1 – cell lysate, small-molecule microarray, COS7 lysate, 635/667 nm fluorescence, primary screen (AID 1116); conditions: 635 nm fluorescence, higher = more signal
[20] = target: Alpha-bungarotoxin (Bungarus multicinctus) (UniProt P60615); test: compounds binding labelled alpha-BTX control protein – biochemical, small-molecule microarray, Alexa647 label, 635/667 nm fluorescence, artefact control for SMM control protein annotation, profiling panel (AID 1117); conditions: alpha-BTX-A647 binding fluorescence, higher = more signal
Chain of Alpha-bungarotoxin (Bungarus multicinctus) (P60615 whole entry, looked up): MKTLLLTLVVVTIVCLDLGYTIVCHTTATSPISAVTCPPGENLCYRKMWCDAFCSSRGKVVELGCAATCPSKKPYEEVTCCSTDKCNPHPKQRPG

Chain of Follistatin-related protein 3 (Homo sapiens) (O95633 whole entry, looked up): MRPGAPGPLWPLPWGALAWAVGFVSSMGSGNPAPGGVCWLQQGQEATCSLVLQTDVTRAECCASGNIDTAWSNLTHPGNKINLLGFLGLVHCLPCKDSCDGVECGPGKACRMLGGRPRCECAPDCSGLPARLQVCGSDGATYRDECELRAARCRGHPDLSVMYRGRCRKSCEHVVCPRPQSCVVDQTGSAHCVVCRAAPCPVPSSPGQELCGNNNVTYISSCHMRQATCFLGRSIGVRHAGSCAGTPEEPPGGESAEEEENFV
Chain of Dickkopf-related protein 1 (Homo sapiens) (O94907 whole entry, looked up): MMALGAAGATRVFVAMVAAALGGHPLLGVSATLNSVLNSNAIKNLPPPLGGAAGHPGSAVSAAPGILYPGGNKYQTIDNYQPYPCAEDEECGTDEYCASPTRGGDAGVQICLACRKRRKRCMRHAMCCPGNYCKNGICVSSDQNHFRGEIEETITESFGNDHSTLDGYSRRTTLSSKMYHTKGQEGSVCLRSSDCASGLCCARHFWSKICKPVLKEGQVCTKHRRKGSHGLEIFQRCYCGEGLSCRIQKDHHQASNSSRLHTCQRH
Chain of Left-right determination factor 2 (Homo sapiens) (O00292 whole entry, looked up): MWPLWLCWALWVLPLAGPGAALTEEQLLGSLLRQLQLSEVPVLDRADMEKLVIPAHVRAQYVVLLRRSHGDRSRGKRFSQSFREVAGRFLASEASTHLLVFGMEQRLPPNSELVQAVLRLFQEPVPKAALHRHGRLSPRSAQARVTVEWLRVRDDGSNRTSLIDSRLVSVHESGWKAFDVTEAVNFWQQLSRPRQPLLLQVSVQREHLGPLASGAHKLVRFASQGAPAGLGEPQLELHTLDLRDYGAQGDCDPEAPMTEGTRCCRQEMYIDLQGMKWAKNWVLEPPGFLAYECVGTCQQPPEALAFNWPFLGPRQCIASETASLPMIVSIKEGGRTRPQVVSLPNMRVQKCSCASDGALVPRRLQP
Chain of Epidermal growth factor receptor (Homo sapiens) (P00533 whole entry, looked up): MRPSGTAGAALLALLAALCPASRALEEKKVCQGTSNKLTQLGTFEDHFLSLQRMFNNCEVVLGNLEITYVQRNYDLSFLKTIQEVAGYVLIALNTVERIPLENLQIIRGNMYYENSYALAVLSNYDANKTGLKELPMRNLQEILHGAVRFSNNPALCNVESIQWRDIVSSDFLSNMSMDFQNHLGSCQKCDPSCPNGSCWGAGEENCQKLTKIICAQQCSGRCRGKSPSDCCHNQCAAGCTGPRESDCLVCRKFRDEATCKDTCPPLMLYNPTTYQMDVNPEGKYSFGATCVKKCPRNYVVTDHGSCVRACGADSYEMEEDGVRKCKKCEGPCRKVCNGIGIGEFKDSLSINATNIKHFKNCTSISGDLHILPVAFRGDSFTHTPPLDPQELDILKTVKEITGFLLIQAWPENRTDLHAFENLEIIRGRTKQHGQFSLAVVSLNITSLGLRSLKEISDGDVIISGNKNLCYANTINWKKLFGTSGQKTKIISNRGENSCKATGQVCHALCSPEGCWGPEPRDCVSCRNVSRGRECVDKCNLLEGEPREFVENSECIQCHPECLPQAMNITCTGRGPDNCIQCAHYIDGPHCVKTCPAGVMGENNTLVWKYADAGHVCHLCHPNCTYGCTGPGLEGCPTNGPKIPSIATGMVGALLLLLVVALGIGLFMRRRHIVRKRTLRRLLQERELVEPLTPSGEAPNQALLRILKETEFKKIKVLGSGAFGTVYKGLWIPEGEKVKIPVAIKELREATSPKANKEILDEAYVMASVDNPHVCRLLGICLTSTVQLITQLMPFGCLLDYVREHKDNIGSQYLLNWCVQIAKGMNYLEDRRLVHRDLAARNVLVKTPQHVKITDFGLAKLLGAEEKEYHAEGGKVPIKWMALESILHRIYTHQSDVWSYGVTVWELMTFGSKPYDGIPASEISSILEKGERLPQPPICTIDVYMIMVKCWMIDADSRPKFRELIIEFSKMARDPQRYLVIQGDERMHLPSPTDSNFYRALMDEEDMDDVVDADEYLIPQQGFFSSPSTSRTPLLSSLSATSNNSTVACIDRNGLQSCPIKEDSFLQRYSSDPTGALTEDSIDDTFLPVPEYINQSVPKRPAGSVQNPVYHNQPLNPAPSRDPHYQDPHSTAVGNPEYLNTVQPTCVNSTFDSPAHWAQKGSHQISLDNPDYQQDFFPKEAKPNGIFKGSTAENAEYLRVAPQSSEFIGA
Chain of Fibroblast growth factor 10 (Homo sapiens) (O15520 whole entry, looked up): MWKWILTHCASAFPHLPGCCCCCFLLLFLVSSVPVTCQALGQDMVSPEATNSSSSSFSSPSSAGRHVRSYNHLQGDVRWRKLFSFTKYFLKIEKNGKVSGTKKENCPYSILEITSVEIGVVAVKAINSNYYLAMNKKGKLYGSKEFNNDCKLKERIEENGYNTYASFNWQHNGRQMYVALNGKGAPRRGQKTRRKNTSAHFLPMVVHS
Chain of Torsin-1A-interacting protein 1 (Homo sapiens) (Q5JTV8 whole entry, looked up): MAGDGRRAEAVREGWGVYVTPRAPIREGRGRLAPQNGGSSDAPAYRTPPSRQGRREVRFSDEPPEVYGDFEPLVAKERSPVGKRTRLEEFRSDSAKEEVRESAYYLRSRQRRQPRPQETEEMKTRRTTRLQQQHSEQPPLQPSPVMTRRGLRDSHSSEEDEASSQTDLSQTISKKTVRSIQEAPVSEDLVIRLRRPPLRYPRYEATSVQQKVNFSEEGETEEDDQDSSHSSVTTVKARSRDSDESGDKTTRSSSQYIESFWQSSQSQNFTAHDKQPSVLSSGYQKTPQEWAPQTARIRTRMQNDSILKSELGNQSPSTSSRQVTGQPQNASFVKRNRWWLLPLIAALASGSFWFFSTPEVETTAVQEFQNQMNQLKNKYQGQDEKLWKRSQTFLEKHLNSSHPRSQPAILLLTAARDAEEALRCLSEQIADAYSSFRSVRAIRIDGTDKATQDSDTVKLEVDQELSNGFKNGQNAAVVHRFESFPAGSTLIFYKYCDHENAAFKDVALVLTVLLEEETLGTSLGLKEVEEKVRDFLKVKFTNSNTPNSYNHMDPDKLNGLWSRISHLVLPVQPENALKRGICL

| SMILES | composite z-score [1] | composite z-score [2] | composite z-score [3] | z-score [4] | composite z-score [5] | composite z-score [6] | composite z-score [7] | composite z-score [8] | composite z-score [9] | composite z-score [10] | composite z-score [11] | z-score [12] | composite z-score [13] | composite z-score [14] | composite z-score [15] | composite z-score [16] | composite z-score [17] | composite z-score [18] | composite z-score [19] | composite z-score [20] |
| --- | --- | --- | --- | --- | --- | --- | --- | --- | --- | --- | --- | --- | --- | --- | --- | --- | --- | --- | --- | --- |
| O=C1[C@H]2[C@H]3[C@H](O)[C@H](O)CC(=NOC[C@@H](O)COCc4ccco4)[C@@H]3CC[C@H]2C(=O)N1C[C@@H]1CCCO1 | 0.396 | -0.549 | -1.2 | -0.134 (inactive) | 0.204 | 1.24 | 1.14 | 1.49 | 1.51 | 1.22 | 0.0714 | 0.557 | 1.11 | -1.05 | -1.73 | -0.117 | -0.0553 | -0.218 | 0.3 | -0.075 |
| CCOC(=O)[C@H](CC(C)C)NC(=O)CCC1CC(OC(=O)NCc2cccc3ccccc23)CC2(CCCC(COC(=O)NCCOc3ccccc3)O2)O1 (stereo not given in full) | 0.951 | -0.246 | -0.383 | -1.87 (inactive) | 0.658 | 1.03 | 0.557 | 0.887 | 0.344 | 0.184 | 1.32 | -0.687 | 0.518 | 0.721 | -0.143 | 0.0162 | -0.253 | -0.311 | 0.556 | 0.266 |
| O=C(NN=C1C[C@@H](O)[C@@H](O)[C@@H]2[C@@H]3C(=O)N(Cc4ccccc4)C(=O)[C@@H]3CC[C@@H]12)OCc1ccccc1 | 0.0168 | -0.293 | -0.284 | -0.566 (inactive) | 0.0818 | 0.329 | 0.263 | 0.31 | 0.357 | 0.198 | -0.572 | 0.104 | 0.401 | -0.619 | -0.786 | -0.143 | -0.197 | -0.223 | -0.0694 | 0.0077 |
| COC(=O)CC=C[C@@H](C)[C@@H](C=NO[C@@H]1O[C@H](COC(C)=O)[C@@H](OC(C)=O)[C@H](OC(C)=O)[C@H]1OC(C)=O)NS(=O)(=O)c1ccc(C)cc1 | -0.119 | -0.268 | -0.645 | -0.15 (inactive) | 0.626 | -0.448 | 0.504 | -0.212 | 0.833 | -1.58 | -0.296 | -0.594 | 0.599 | -0.881 | -1.69 | -0.124 | -0.221 | -0.158 | -0.441 | -1 |
| CC(C)CON=C1C[C@@H](O)[C@@H](O)[C@@H]2[C@@H]3C(=O)N(c4cccc(Oc5ccccc5)c4)C(=O)[C@@H]3CC[C@@H]12 | 1.13 | -0.277 | -0.446 | -1.24 (inactive) | 0.746 | 0.789 | 0.368 | 0.348 | 0.195 | -0.163 | 1.35 | 0.251 | 0.374 | 1.05 | -0.426 | 0.0215 | -0.221 | -0.158 | 1.06 | 0.538 |
| C#CCCCON=C1C[C@@H](O)[C@@H](O)[C@@H]2[C@@H]3C(=O)N(Cc4ccccc4)C(=O)[C@@H]3CC[C@@H]12 | -0.596 | -0.0538 | 0.0175 | 0.351 (inactive) | -0.158 | -0.287 | 0.193 | -0.016 | -0.211 | 0.359 | 0.0417 | 0.858 | 0.26 | -0.274 | -0.0051 | -0.0236 | -0.253 | -0.133 | -0.194 | -0.221 |
| COC(=O)CC=C[C@@H](C)[C@H](OCc1cccc(-c2ccccc2)c1)C1CCCCC1 | -0.632 | -0.416 | -0.223 | -0.102 (inactive) | -0.127 | -1.21 | 0.371 | 0.736 | 0.352 | 1.97 | -0.533 | 1.04 | 0.134 | -0.532 | 0.472 | -0.12 | -0.0694 | -0.168 | 0.14 | 1.9 |
| CC(CCN1CCc2nc(-c3ccccc3)c(-c3ccccc3)cc2C1)=NOC[C@@H](O)[C@H]1O[C@@H]2OC(C)(C)O[C@@H]2[C@H]1O | 0.525 | -0.414 | -0.395 | 0.662 (inactive) | 0.743 | 0.587 | 0.28 | 0.583 | 0.341 | 0.376 | 1.12 | -2.73 | 0.642 | 0.12 | -0.233 | -0.139 | -0.0709 | -0.353 | 0.825 | 0.673 |
| CCc1cc2c(nc1CC)CCN(CCC(C)=NO[C@H](C)c1cn([C@@H]3COC[C@H]3O)nn1)C2 | 0.346 | -0.156 | -0.334 | 0.212 (inactive) | 0.189 | 0.229 | 0.545 | 0.433 | 0.611 | 0.468 | -0.236 | -0.53 | 0.368 | -0.433 | -0.931 | -0.0479 | 0.0723 | -0.172 | 0.651 | 0.173 |
| CCN1C(=O)[C@H]2[C@H]3[C@H](O)[C@H](O)CC(=NOC[C@H]4O[C@H](c5ccccc5)C=C[C@@H]4Oc4ccc(OC)cc4)[C@@H]3CC[C@H]2C1=O | 0.605 | 0.0709 | -0.187 | 0.387 (inactive) | 0.809 | 0.62 | 0.452 | 0.616 | 0.85 | -0.0495 | 0.783 | -1.65 | 0.621 | 0.406 | -0.332 | -0.0045 | 0.318 | 0.364 | 0.447 | 1.05 |
| CCOC(=O)[C@H](Cc1ccccc1)NC(=O)CCC1CC(OC(=O)NCCc2ccc(F)cc2)CC2(CCCC(COC(=O)NCC3CCCCC3)O2)O1 (stereo not given in full) | 0.711 | -0.184 | -0.761 | -0.308 (inactive) | 1.03 | 1.24 | 0.53 | 1.2 | 1.33 | 0.0408 | 1.38 | -0.019 | 1.03 | 0.325 | -0.207 | -0.232 | -0.2 | -0.273 | 0.237 | 0.289 |
